ChEMBL document CHEMBL4513216, “Probing the Open Global Health Chemical Diversity Library for Multistage-Active Starting Points for Next-Generation Antimalarials” (ACS Infect Dis, 2020)
The whole screen tested about 68,000 compounds, of which about 2,700 (4%) showed an effect of 50% or more. The full list was thinned out, with strong results kept by preference.

Tested on: Plasmodium berghei
Test: Screen against P. berghei liver stage (PbLuc), transformed with Luciferase, at 2uM
Format: functional, HepG2
Details: tested at 2 uM

**Q.** How did the INHIBITION turn out when `O=C(C1CCC2(CCN(c3nncs3)CC2)CO1)N1CCCC1` (stereo unspecified) was run?
**A.** -38.48%

**Q.** How did the INHIBITION turn out when `CCNC(=O)C(C)Oc1ccc(N(C)S(C)(=O)=O)cc1` (stereo unspecified) was run?
**A.** 33.26%

**Q.** With `COC1(CNC(=O)c2ccc(Cl)c(Cl)c2)CCSC1` (stereo unspecified) as the compound, how does the INHIBITION read?
**A.** -26.56%

**Q.** For `NC(=O)C1CCCN1Cc1cccc(NC(=O)c2cc(Cl)cc(Cl)c2)c1` (stereo unspecified), which INHIBITION is on record?
**A.** 3.14%

**Q.** With `CCCc1nc(CN2CCOC(Cn3cncn3)C2)cs1` (stereo unspecified) as the compound, how does the INHIBITION read?
**A.** 53.98%

**Q.** `COCCN1CCc2cc(C(=O)NC(C)C)c(NCC(C)C)nc2CC1` was tested. Which INHIBITION did it give?
**A.** 42.15%

**Q.** How did the INHIBITION turn out when `O=C(Nc1ccccc1)[C@H]1O[C@H](CCN2CCCCC2)CC[C@@H]1O` was run?
**A.** 4.04%

**Q.** `CNC(=O)[C@@H]1C[C@H]2CN(C(=O)c3ccco3)C[C@H]2N1C(C)C` was tested. Which INHIBITION did it give?
**A.** -11.99%

**Q.** How did the INHIBITION turn out when `OCCN1CCN(Cc2coc(-c3ccccc3Cl)n2)CC1` was run?
**A.** 58.53%

**Q.** Which INHIBITION does the source give for `CCn1ccc2ccnc(CC3CN(C(=O)Cn4ccnc4C)C3)c21` here?
**A.** 2.78%

**Q.** `N#CCCN(C(=O)CN1CCCC1c1ccsc1)c1ccccc1` (stereo unspecified) was tested. Which INHIBITION did it give?
**A.** -37.2%

**Q.** With `O=C(NCC1CCOC1)c1csc(-c2cccc(Cl)c2)n1` (stereo unspecified) as the compound, how does the INHIBITION read?
**A.** 25.74%

**Q.** Which INHIBITION does the source give for `Clc1ccc(OCCCN2CCOC(Cn3cncn3)C2)cc1` (stereo unspecified) here?
**A.** 9.17%

**Q.** How did the INHIBITION turn out when `COCCN(C)C(=O)c1ccc2onc(-c3coc(C)n3)c2c1` was run?
**A.** 32.04%

**Q.** Which INHIBITION does the source give for `CCCN1CCCn2nc(CNS(=O)(=O)c3cccc(F)c3)cc2C1` here?
**A.** 39.28%

**Q.** With `Cc1cc(C)n(CC2CCCCN2CC(=O)N(C)Cc2ccco2)n1` (stereo unspecified) as the compound, how does the INHIBITION read?
**A.** 40.82%

**Q.** How did the INHIBITION turn out when `Cc1cccc(C(=O)N2CCN(C)CC2)c1NC(=O)c1ccncc1` was run?
**A.** 29.22%

**Q.** With `CCOCc1cncc2c1CCN(S(=O)(=O)c1ccc(C)cc1)C2` as the compound, how does the INHIBITION read?
**A.** 70.13%

**Q.** Which INHIBITION does the source give for `Cc1nc(COc2ccc(CNCCn3cccn3)cc2)cs1` here?
**A.** 12.01%

**Q.** With `Cc1nnc([C@@H]2C[C@H]3CN(C4CCC4)C[C@H]3O2)[nH]1` as the compound, how does the INHIBITION read?
**A.** 4.07%

**Q.** `CN(C)CC(=O)N1CCc2sc(C(=O)N3CCN(C)CC3)cc21` was tested. Which INHIBITION did it give?
**A.** 34.93%

**Q.** Which INHIBITION does the source give for `CCc1ccc(C(COC)NC(=O)c2ccc(C(N)=O)cc2)o1` (stereo unspecified) here?
**A.** 15.56%

**Q.** For `c1cc(-c2noc([C@@H]3CCCN3C3CCC3)n2)cc(N2CCCC2)n1`, which INHIBITION is on record?
**A.** 23.81%

**Q.** Which INHIBITION does the source give for `Cc1ccccc1CNC(=O)Cn1nc(-c2ccc(F)cc2)oc1=O` here?
**A.** -25.13%

**Q.** `CCOCCCNc1ncc(-c2cccc(F)c2)c(-c2nccn2C)n1` was tested. Which INHIBITION did it give?
**A.** 55.72%

**Q.** With `Cc1cc(O)n(-c2ccccc2Cl)c(=O)c1C#N` as the compound, how does the INHIBITION read?
**A.** 3.1%

**Q.** Which INHIBITION does the source give for `CCS(=O)(=O)CCCN1CCSCC1c1ccc(Cl)cc1` (stereo unspecified) here?
**A.** 52.98%

**Q.** For `O=C(Nc1ccccc1C(=O)N1CCCC1)NC1CCOCC1`, which INHIBITION is on record?
**A.** 70.83%

**Q.** Which INHIBITION does the source give for `COc1cccc(OCC(=O)NS(=O)(=O)c2ccc(Br)s2)c1` here?
**A.** -4.22%

**Q.** Which INHIBITION does the source give for `Cc1nnsc1CN(C)C(=O)CN1CC2(CCNCC2)OC1=O` here?
**A.** -7.96%

**Q.** Which INHIBITION does the source give for `COc1cc(CCC(=O)NC(C)C(=O)O)ccc1OCC(F)(F)F` (stereo unspecified) here?
**A.** -16.42%

**Q.** How did the INHIBITION turn out when `CCn1cnnc1C1CCN(C(=O)c2cc(OC)ccc2OC)CC1` was run?
**A.** -33.61%

**Q.** How did the INHIBITION turn out when `COCC1CN(CCOc2ccc(Cl)cc2)Cc2c1cnn2C` (stereo unspecified) was run?
**A.** -17.24%

**Q.** Which INHIBITION does the source give for `CN(CC(=O)N1CCOC(CCc2ccccc2)C1)Cc1ccccn1` (stereo unspecified) here?
**A.** 3.94%

**Q.** Which INHIBITION does the source give for `Cc1cc(C(F)(F)F)nc(CNC(=O)CCC2CCCN(C)C2)n1` (stereo unspecified) here?
**A.** -28.09%

**Q.** `Cc1[nH]c2c(C)ccc(C)c2c1CC(=O)NCC(O)c1cccnc1` (stereo unspecified) was tested. Which INHIBITION did it give?
**A.** 31.65%

**Q.** `CN(Cc1cncs1)C1CCN(C(=O)OC(C)(C)C)CC1` was tested. Which INHIBITION did it give?
**A.** 12.83%

**Q.** `Cc1c(C(=O)N2CCC2(C)C)nnn1-c1cccc2cnccc12` was tested. Which INHIBITION did it give?
**A.** 9.78%

**Q.** Which INHIBITION does the source give for `CC(C)(O)c1cc(CC2(NCC3CCCCC3)COC2)no1` here?
**A.** -24.31%

**Q.** Which INHIBITION does the source give for `FC(F)(F)Cn1ccnc1CN1CCCC1c1noc(C2CC2)n1` (stereo unspecified) here?
**A.** -2.7%

**Q.** Which INHIBITION does the source give for `Cn1ncnc1CNC1CCCc2cc(F)ccc21` (stereo unspecified) here?
**A.** -9.03%

**Q.** `C[C@H](O)CNc1cc(-c2ccccc2)ncn1` was tested. Which INHIBITION did it give?
**A.** 59.56%

**Q.** With `CC(=O)NC[C@H]1C[C@@H]2CCN1C[C@@H]2c1cc(-c2cccs2)nn1C` as the compound, how does the INHIBITION read?
**A.** 35.89%

**Q.** `CC1CN(CC(=O)Nc2nncs2)CCN1Cc1nccn1C` (stereo unspecified) was tested. Which INHIBITION did it give?
**A.** -11.91%

**Q.** Which INHIBITION does the source give for `CC(C)c1nc(C2CCCN(C(=O)Cn3ccccc3=O)C2)no1` (stereo unspecified) here?
**A.** 40.88%

**Q.** `Cn1ccnc1SCCNC(=O)CC1CCc2ccccc21` (stereo unspecified) was tested. Which INHIBITION did it give?
**A.** 1.88%

**Q.** How did the INHIBITION turn out when `CC(=O)N1CCC2(CC1)CN(C(=O)c1cccc3[nH]ccc13)C2` was run?
**A.** 57.92%

**Q.** Which INHIBITION does the source give for `O=C(NCc1cccnc1)[C@H]1C[C@@H]2CCN(c3ccncn3)C[C@H]2O1` here?
**A.** 23.53%

**Q.** `CCN1C[C@@H]2CN(S(=O)(=O)c3cccs3)C[C@@H]2C1=O` was tested. Which INHIBITION did it give?
**A.** 62.25%

**Q.** With `NC(=O)N1CCC2(CC1)CN(c1ccsc1)C(=O)CO2` as the compound, how does the INHIBITION read?
**A.** -12.73%

**Q.** With `NS(=O)(=O)Cc1ccc(CNC(=O)NCC2CCOC2)cc1` (stereo unspecified) as the compound, how does the INHIBITION read?
**A.** -27.91%
